Results published in the supplement of paper PMC6555819.

Assays:
Experiment in all cases: PBM binding z-score (relative to random genomic background probes); higher = stronger binding; sequences stand for … in GC…GCGATTGACAGCGTAGAATGAAGG
[1] = system: FXR:RXRa (NR concentration 270 nM, RXRa partner concentration 90 nM)
In short: (§1)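 Custom Agilent 4×180K protein-binding microarrays carried double-stranded probes, each with a 34-nt variable region. These regions held direct-repeat seeds, single-nucleotide variants, half-site ablations and random human genomic background sequences. Ligand-free nuclear receptor dimers were incubated on the arrays for 1 h, antibodies against each partner (one per run) detected binding, and scanned fluorescence was regression-normalized. Binding z-scores take the random background probes as reference.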

[2] = system: LXRa:RXRa (NR concentration 270 nM, RXRa partner concentration 90 nM)
In short: as §1

[3] = system: LXRa homodimer (NR concentration 270 nM)
In short: as §1

[4] = system: LXRb:RXRa (NR concentration 270 nM, RXRa partner concentration 90 nM)
In short: as §1

[5] = system: LXRb homodimer (NR concentration 270 nM)
In short: as §1

[6] = system: PPARa:RXRa (NR concentration 270 nM, RXRa partner concentration 90 nM)
In short: as §1

[7] = system: PPARg:RXRa (NR concentration 180 nM, RXRa partner concentration 90 nM)
In short: as §1

[8] = system: PPARg:RXRa 270nM:90nM, anti-RXR (NR concentration 270 nM, RXRa partner concentration 90 nM)
In short: as §1

[9] = system: PPARg:RXRa 30nM:10nM, anti-RXR (NR concentration 30 nM, RXRa partner concentration 10 nM)
In short: as §1

[10] = system: PPARg:RXRa 90nM:30nM, anti-RXR (NR concentration 90 nM, RXRa partner concentration 30 nM)
In short: as §1

Sequence | PBM binding z-score [1] | PBM binding z-score [2] | PBM binding z-score [3] | PBM binding z-score [4] | PBM binding z-score [5] | PBM binding z-score [6] | PBM binding z-score [7] | PBM binding z-score [8] | PBM binding z-score [9] | PBM binding z-score [10]
CTTCCAAGGTCAGCAGGTCAGTGAAAGCGACGTG | 5.62 | 4.48 | 0.986 | 3.24 | 0.067 | 4.87 | 3.78 | 4.64 | 1.14 | 3.27
AATACAGGGTCACTAAGCCAGAGTAGGTACGAAT | 6.17 | 4.69 | 0.732 | 3.96 | 0.99 | 5.51 | 6.22 | 5.26 | 2.31 | 3.83
ATATGTAGGTTATCGGGTCAGTCAGTTTGCGCAT | 2.15 | 2.12 | 0.91 | 1.91 | 1.49 | 4.28 | 6.83 | 5.81 | 3.11 | 5
ACAGACAGGTGATAAAGGTAACTCAGGCTATCAT | -0.11 | -0.0181 | -0.44 | 0.128 | -0.23 | 0.763 | 1.15 | 1.47 | 0.377 | 1.35
TCTGCTAGGTCAACGATGGTCCGCTAATCTGCTA | 2.99 | 2.08 | -0.377 | 1.02 | -0.262 | 3 | 2.07 | 2.75 | 1.9 | 2.22
CGTCCAAGGTCATAGGACGTCAGTGAAGACAGAT | 7.14 | 5.2 | 0.696 | 3.88 | 0.284 | 5.43 | 4.73 | 5.14 | 1.6 | 3.51
GCTCGGAGGACAAGGTCATAGCTTTGTCCGTAGA | 4.1 | 3.71 | 0.47 | 2.77 | -0.053 | 4.08 | 2.43 | 3.37 | 0.472 | 2.08
CAAACTAGGTCAAGAGGACAAAGTCCGCTTCCCG | 3.92 | 2.83 | 1.1 | 1.67 | 0.143 | 4.69 | 7.86 | 6.69 | 4.57 | 6.62
CCGACAGGGGCAAGGTTACCATAACGCACAGCCA | 0.485 | 0.975 | -0.0477 | 0.737 | -0.848 | 1.49 | 1.32 | 0.765 | 0.0629 | 0.378
TCATATAGGTAATACAGGTGAAAGTGGGCATCTA | 1.4 | 1.27 | 0.56 | 1.21 | 0.302 | 2.33 | 2.41 | 3.18 | 4.26 | 3.72
TATCCTAGGTCATGCGGGCCAGTATAGTGTCGGC | 4.73 | 5.7 | 4.76 | 2.7 | 2.07 | 4.14 | 3.92 | 3.74 | 1.55 | 2.88
ATATTTAGGTTAAGGGTCATTCAGGTTGGTTCGC | 5.26 | 4.78 | 3.91 | 4.61 | 3.14 | 6.38 | 11 | 9.52 | 9.42 | 10.5
AGCTCTAGGTAACCAAGTTCAGTGAATGCCGAAC | -0.0702 | 0.208 | 0.46 | 0.265 | -0.228 | 0.481 | 0.22 | 0.513 | -0.0768 | -0.252
TCTAGTTGGTAAAAGGTCACACACTCGAAATGCG | 5.62 | 5.67 | 4.26 | 5.25 | 1.91 | 5.95 | 8.69 | 8.46 | 8.09 | 9.72
TCATATAGGTAAACGGGTGAAAGTCCGTAAGTTA | 0.647 | 0.398 | 0.0709 | 0.834 | -0.231 | 2.29 | 2.73 | 3.65 | 3.72 | 3.68
TAGCCTAGGTCTTGCGGGCCAGTATAGTGTCGGC | -0.844 | -0.906 | -0.807 | -1.17 | -1.2 | -0.636 | -0.663 | -0.775 | -0.745 | -1.05
